ALDH1A1 inh – inhibitors of human aldehyde dehydrogenase 1A1; Purified ALDH1A1, NADH fluorescence, propionaldehyde substrate; Potency, µM (titrated, usually from 75.3 µM), hits mostly inhibitors; hit rate 7.3% among 220,000
Target sequence (P00352 whole entry, looked up): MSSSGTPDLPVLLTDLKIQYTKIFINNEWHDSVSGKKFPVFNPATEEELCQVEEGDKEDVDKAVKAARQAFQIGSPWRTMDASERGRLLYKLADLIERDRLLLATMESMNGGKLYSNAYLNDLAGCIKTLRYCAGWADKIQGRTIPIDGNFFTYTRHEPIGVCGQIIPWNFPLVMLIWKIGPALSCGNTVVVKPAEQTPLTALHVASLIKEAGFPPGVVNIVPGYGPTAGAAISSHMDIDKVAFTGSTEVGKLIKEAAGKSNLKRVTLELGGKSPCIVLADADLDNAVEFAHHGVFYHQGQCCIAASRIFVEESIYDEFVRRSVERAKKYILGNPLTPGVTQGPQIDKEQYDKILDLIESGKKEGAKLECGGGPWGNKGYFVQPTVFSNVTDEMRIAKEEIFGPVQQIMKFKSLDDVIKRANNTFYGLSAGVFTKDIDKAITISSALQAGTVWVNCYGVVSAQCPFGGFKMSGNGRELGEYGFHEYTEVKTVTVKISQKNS
HPGD inh – HPGD (human) dehydrogenase inhibition; Potency, µM, hits mostly inhibitors; purified HPGD, NADH fluorescence kinetic, PGE2 substrate; P15428; hit rate 4.3% among 150,000; AID 894
Target sequence (P15428 whole entry, looked up): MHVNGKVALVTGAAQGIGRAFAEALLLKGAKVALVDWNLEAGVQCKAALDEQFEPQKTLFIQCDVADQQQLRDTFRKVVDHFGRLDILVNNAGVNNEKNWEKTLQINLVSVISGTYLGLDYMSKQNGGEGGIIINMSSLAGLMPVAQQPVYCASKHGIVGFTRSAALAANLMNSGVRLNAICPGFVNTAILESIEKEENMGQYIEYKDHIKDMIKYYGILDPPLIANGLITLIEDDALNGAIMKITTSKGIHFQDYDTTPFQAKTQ
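20 nM HPGD preincubated 15 min at room temperature with compound in 50 mM Tris-HCl pH 8, 0.01% Tween 20. Started with 1 mM NAD+ and 30 uM prostaglandin E2; NADH fluorescence (360/450 nm) read 5 times over 30-s intervals, last minus first.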
IMPase cell inh – cell-permeable inhibitors of inositol monophosphatase (IMPase); P97697; CHO-M1 cells, IP1 accumulation, HTRF TR-FRET ratio; inhibition (IP1 accumulation), % at 46.1 µM; 120,000 tested, under 10 active; active means well fitted curve in the direction sought with a large enough effect in the signal ratio, not every such curve was filed as active; inconclusive means small, poorly fitted or top-dose-only effect, or a change in a side signal; inactive means no such curve, though single readings can be large or run the other way; the % refers to the signal ratio;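 further: cells stimulated with carbachol in lithium chloride buffer; higher means more IMPase inhibition seen as more IP1 and lower FRET ratio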
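The IP-One HTRF competitive assay in carbachol-stimulated CHO-M1 cells quantifies cellular IP1. Compounds spanned up to 46 uM final, and activity is expressed as AC50 from concentration-response fits of the ratio and donor data.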
IMPase Li cell – membrane-permeable IMPase blocker, potentiated with lithium; CHO-M1 cells, IP1 TR-FRET (IP-One), carbachol + lithium; Potency, µM (series often up to 59.4 µM), actives largely listed as inhibitors; hit rate 0.35% among 210,000; AID 1457; active means well fitted curve in the direction sought with a large enough effect; inconclusive means small, poorly fitted or top-dose-only effect, or another doubt; inactive means no such curve, though single readings can be large; an effect the other way counts as inactive or inconclusive;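 further: IP1 builds up when IMPase is blocked and the TR-FRET signal falls; nearly all actives have a fitted effect of over 50% in size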
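IP1 accumulation measured by competitive TR-FRET in lysed CHO-M1 cells after 30 min compound exposure at 37C, with a small lithium addition to potentiate weak responses. Hill-equation AC50 from ratio and donor-channel data.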
PNC inhibitor – blocks assembly of the perinucleolar compartment. PC3M PTB-GFP, PNC prevalence imaging, 16 h; active compounds read low. activity change (PNC), negative = inhibition, % at 10 µM. hit rate 3.1% among 140,000. AID 2417;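 active means readout at or below -70, meaning at least 70% loss of cells showing the perinucleolar compartment, a nuclear body marking cancer cells; inconclusive means readout between -30 and a set limit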
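PC3M cells stably expressing PTB-GFP, 750–1000 cells/well, treated 16 h at 37 °C with compound (23 nl of library stock), in duplicate. After paraformaldehyde fixation and Hoechst stain, imaged at 20x; PNC prevalence scored by image analysis.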
12-hLO inh – blocks human 12-lipoxygenase activity; Potency, µM (top dose mostly 57.1 µM), most hits filed as inhibitors; hit rate 0.12% among 150,000; purified 12-hLO, xylenol orange hydroperoxide absorbance; P18054; AID 1452; active means well fitted curve in the direction sought with a large enough effect; inconclusive means small, poorly fitted or top-dose-only effect, or another doubt; inactive means no such curve, though single readings can be large; an effect the other way counts as inactive or inconclusive; further: nearly all actives have a fitted effect of over 55% in size
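150 nM 12hLO, 25 mM Hepes pH 7.0 + 0.01% Triton X-100; cpd preinc 15 min RT; 40 uM arachidonic acid, 30 min RT; Fe-XO 30 min; A573/A405 ratio as read-out.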
Hits are given with their value; ! = a repeat was not active; [ ] = dose if it differs, or a comment. Hits are enriched below; roughly 11% of the tested compounds scored in any of these assays. Unless noted, the call rests on the fitted dose curve; in most records, active means well fitted inhibition curve with a large enough effect (not every such curve was filed as active); inconclusive means small, poorly fitted or top-dose-only effect, or another doubt; inactive means no such curve, though single readings can be large or run the other way.

What do the screens show for `COC(=O)C(NC(=O)c1ccccc1)(Nc1nc(C)cs1)C(F)(F)F` (stereo unspecified)?
ALDH1A1 inh: inactive; IMPase cell inh: inactive; PNC inhibitor: inactive; 12-hLO inh: inactive

Results for COc1ccc(CCCc2nnc(SCC(=O)Nc3ccc(F)cc3)o2)cc1C ?
IMPase cell inh: inactive

How did Cc1ccc(NC(=O)CSc2nnc(C3COc4ccccc4O3)o2)c(Cl)c1 (stereo unspecified) do in these assays?
ALDH1A1 inh: 2.8µM; IMPase Li cell: inactive

How did COc1ccc(CCNC(=O)c2csc3c2CCCC3)cc1 do in these assays?
ALDH1A1 inh: 0.79µM; IMPase Li cell: inactive

How did Cc1ccccc1C(=O)Nc1cc2c(cc1N1CCCCC1)n(C)c(=O)n2C do in these assays?
IMPase cell inh: inactive

How did COC(=O)[C@@]1(Cc2ccc(F)cc2)[C@H]2c3cc(C(=O)N4CCCC4)n(Cc4c(CO)[nH]cc(C)c4=O)c3C[C@H]2CN1C(=O)c1ccccc1 do in these assays?
ALDH1A1 inh: inactive; HPGD inh: inactive; IMPase Li cell: inactive; 12-hLO inh: inactive

How did O=C(c1nc(-c2ccccc2)n(-c2ccccc2)n1)N1CCCCCC1 do in these assays?
ALDH1A1 inh: 8.9µM; HPGD inh: inactive; IMPase cell inh: inactive; IMPase Li cell: inactive; PNC inhibitor: inactive; 12-hLO inh: inactive

What do the screens show for `CN(C)c1nc(SCC(=O)Nc2ccccc2)nc(N2CCOCC2)n1`?
ALDH1A1 inh: 25µM; IMPase Li cell: inactive

What do the screens show for `Nn1c(SC/C=C/c2ccccc2)nnc1-c1cccnc1`?
ALDH1A1 inh: 12.6µM; HPGD inh: inactive; IMPase cell inh: inactive; IMPase Li cell: inactive; PNC inhibitor: inactive; 12-hLO inh: inactive

What do the screens show for `CC(=O)Nc1ccc(S(=O)(=O)NC2=C(N3CCN(Cc4ccccc4)CC3)C(=O)c3ccccc3C2=O)cc1`?
ALDH1A1 inh: 16µM; HPGD inh: inactive; IMPase cell inh: inactive; IMPase Li cell: inactive; PNC inhibitor: inconclusive; 12-hLO inh: inactive

Results for CCC1=C2CC[C@H]3C(=O)N(C)C(=O)[C@H]3[C@H]2[C@@]2(C)C(=NCc3ccccc3)OC(=O)N2C1=O ?
ALDH1A1 inh: inactive; HPGD inh: inactive; IMPase Li cell: inactive; 12-hLO inh: inactive

What do the screens show for `COc1cc(C)nc(Nc2nc(C)c(C(C)=O)s2)n1`?
ALDH1A1 inh: 1.58µM; IMPase cell inh: inactive; PNC inhibitor: inactive; 12-hLO inh: inactive

What do the screens show for `CCCCNC(=O)Cc1coc2ccc3ccccc3c12`?
ALDH1A1 inh: inactive; HPGD inh: 14.1µM; IMPase cell inh: inactive; IMPase Li cell: inactive; PNC inhibitor: inactive; 12-hLO inh: inactive

Results for CCOC(=O)c1nn(-c2ccc(C)cc2)c(=O)c2c(N)scc12 ?
ALDH1A1 inh: 18µM; HPGD inh: inactive; IMPase cell inh: inactive; IMPase Li cell: inactive; PNC inhibitor: inconclusive; 12-hLO inh: inconclusive

What do the screens show for `CCn1c(O)c(C=Nc2ccccc2)sc1=S`?
ALDH1A1 inh: inconclusive; IMPase Li cell: inactive

How did O=C(COC(=O)CCCN1C(=O)c2ccccc2C1=O)Nc1ncc(Cl)cc1Cl do in these assays?
ALDH1A1 inh: inactive; HPGD inh: inactive; IMPase cell inh: inactive; IMPase Li cell: inactive; PNC inhibitor: -100; 12-hLO inh: inactive

Results for CN(C)/N=C/C=C1\CCC/C(=C/c2cccs2)C1=O ?
ALDH1A1 inh: 25µM

What do the screens show for `COc1ccc(-c2[nH]c(-c3ccc4c(c3)OCO4)nc2-c2ccccc2)cc1`?
ALDH1A1 inh: inconclusive; HPGD inh: inconclusive; IMPase cell inh: inactive; IMPase Li cell: inactive; PNC inhibitor: inactive; 12-hLO inh: inactive

How did CCc1nnc(NCC(=O)N2CCc3ccccc32)s1 do in these assays?
ALDH1A1 inh: 25.1µM; HPGD inh: inactive; IMPase cell inh: inconclusive; IMPase Li cell: inactive; PNC inhibitor: inconclusive; 12-hLO inh: inactive

How did O=C(Nc1ccc(Cl)cc1)Nc1nnc(CSCc2ccccc2Cl)s1 do in these assays?
ALDH1A1 inh: inactive; HPGD inh: inactive; IMPase cell inh: inactive; IMPase Li cell: inactive; PNC inhibitor: inactive; 12-hLO inh: inactive

What do the screens show for `O=C(NC(=S)Nc1ccc2c(c1)OCCO2)c1cccc(Br)c1`?
ALDH1A1 inh: 14µM; HPGD inh: inactive; IMPase Li cell: inactive; PNC inhibitor: inactive; 12-hLO inh: inconclusive

How did Cn1cc(-c2nc3cncnc3n(Cc3ccccc3Cl)c2=O)c2ccccc21 do in these assays?
ALDH1A1 inh: inactive; IMPase Li cell: inactive

Results for C=CC(=O)NN(C)c1ncc(C(F)(F)F)cc1Cl ?
ALDH1A1 inh: inactive; IMPase Li cell: inactive

What do the screens show for `c1cncc(CNc2ccc3c(c2)OCO3)c1`?
ALDH1A1 inh: 20µM; HPGD inh: inactive; IMPase cell inh: inactive; IMPase Li cell: inactive; PNC inhibitor: inactive; 12-hLO inh: inactive

How did O=C(Nc1ccccc1C(=O)N1CCCC1)c1ccc(Cl)c([N+](=O)[O-])c1 do in these assays?
ALDH1A1 inh: inactive; IMPase Li cell: inactive

What do the screens show for `CN(Cc1ccccc1)Cn1ccnc1`?
ALDH1A1 inh: inactive[13.5 µM]; HPGD inh: inactive; IMPase Li cell: inactive; 12-hLO inh: inactive[11.4 µM]

How did CC(C)c1ccc(C(=O)CC2(O)C(=O)N(CCc3ccccc3)c3ccc(Cl)cc32)cc1 (stereo unspecified) do in these assays?
IMPase cell inh: inactive

How did Oc1ccc2c(c1)OCC1(O)Cc3cc(O)c(O)cc3C21 (stereo unspecified) do in these assays?
ALDH1A1 inh: 28.2µM; HPGD inh: inconclusive; IMPase Li cell: inactive; 12-hLO inh: inactive

How did CC(C)C(=O)N1CCN(c2ccc(NC(=O)c3cccs3)cc2)CC1 do in these assays?
ALDH1A1 inh: inactive; HPGD inh: inactive; IMPase cell inh: inactive; IMPase Li cell: inactive; PNC inhibitor: -100; 12-hLO inh: inactive

How did CC(C)CCn1c(SCC(=O)c2ccccc2)nc2c1c(=O)[nH]c(=O)n2C do in these assays?
ALDH1A1 inh: 18µM; HPGD inh: inactive; IMPase cell inh: inactive; IMPase Li cell: inactive; PNC inhibitor: inactive; 12-hLO inh: inactive

Results for Cc1sc2nc(COC(=O)CNC(=O)c3ccc(C(C)(C)C)cc3)[nH]c(=O)c2c1C ?
ALDH1A1 inh: 8.9µM; HPGD inh: inactive; IMPase Li cell: inactive; PNC inhibitor: inactive; 12-hLO inh: inactive

How did Fc1ccc(-c2nc3n(c2-c2ccncc2)CCS3)cc1 do in these assays?
ALDH1A1 inh: inactive; HPGD inh: inconclusive; IMPase Li cell: inactive; 12-hLO inh: inactive

Results for COc1ccc(OC)c(S(=O)(=O)N2CCC(C(=O)N3CCc4ccccc4C3)CC2)c1 ?
ALDH1A1 inh: inconclusive; HPGD inh: 22.4µM; IMPase cell inh: inactive; IMPase Li cell: inactive; PNC inhibitor: inactive; 12-hLO inh: inactive

Compound activity: PubChem, National Center for Advancing Translational Sciences (NCATS)
